Assay results published in PubChem BioAssay (NCI).
Compounds without any hit were thinned out: in the full panel of roughly 79,000, 15% have a hit. A number with no mark means an inactive call. Calls of active or inactive are those of the source. No stated cut-off is given here; in the data, active means growth inhibition above about 70%; inactive means the rest.

Experiments:
[1] = NCI Yeast Anticancer Drug Screen. Data for the rad50 strain (AID 155);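 further: 0% = growth of vehicle-only cultures of the same strain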; details: S. cerevisiae rad50 strain growth inhibition; at 50.0 µM; hits give high values
How it was run: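 Readout: growth inhibition relative to vehicle-treated cultures. Compound exposure was carried out in a genetically defined yeast strain deficient in DNA damage repair.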

[2] = NCI Yeast Anticancer Drug Screen. Data for the mec2-1 strain (AID 157); details: S. cerevisiae mec2-1 strain, at 50.0 µM, hits give high values
How it was run: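 Strain: mec2-1 (DNA repair/cell cycle alteration). Compound exposure, then growth measured; inhibition expressed relative to vehicle.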

[3] = NCI Yeast Anticancer Drug Screen. Data for the sgs1 mgt1 strain (AID 161);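 further: 0% = growth of cultures given vehicle only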; details: S. cerevisiae sgs1 mgt1 strain, at 50.0 µM, hits give high values
How it was run: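 Test agents were incubated with a DNA-repair-mutant yeast strain. Growth was then read and compared against vehicle-treated controls.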

[4] = NCI Yeast Anticancer Drug Screen. Data for the cln2 rad14 strain (AID 165);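 further: 0% = growth equal to vehicle treated cultures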; details: S. cerevisiae cln2 rad14 strain, at 50.0 µM, hits give high values
How it was run: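 Compounds are applied to the cln2 rad14 yeast strain, and growth is then compared with that of vehicle-treated cultures to give inhibition.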

[5] = NCI Yeast Anticancer Drug Screen. Data for the bub3 strain (AID 167); details: S. cerevisiae bub3 mutant strain, at 50.0 µM, hits give high values
How it was run: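 Readout: yeast growth inhibition, expressed relative to vehicle-only wells. The test organism is a mutant strain from a panel with lesions in DNA repair or checkpoint genes.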

[6] = NCI Yeast Anticancer Drug Screen. Data for the mlh1 rad18 strain (AID 175); details: S. cerevisiae mlh1 rad18 strain growth inhibition; at 50.0 µM; hits give high values
How it was run: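 Read-out is yeast growth inhibition, calculated against vehicle-only controls. The compound was applied to a strain engineered with DNA damage repair alterations.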

Structure (SMILES): O=c1c2ccccc2nc(-c2ccccc2)n1NC(=S)Nc1ccccc1
- growth inhibition [1]: -27.9%
- growth inhibition [2]: -42.6%
- growth inhibition [3]: -39.8%
- growth inhibition [4]: -13.8%
- growth inhibition [5]: -19.9%
- growth inhibition [6]: -19%

Structure (SMILES): O=[N+]([O-])c1cc(Cl)ccc1NC(Nc1ccc(Cl)cc1[N+](=O)[O-])C(Cl)(Cl)Cl
- growth inhibition [1]: 44.5%
- growth inhibition [2]: 10.1%
- growth inhibition [3]: 28.4%
- growth inhibition [4]: -31.9%
- growth inhibition [5]: 3.6%
- growth inhibition [6]: 35.8%

Structure (SMILES): N=c1oc2ccccc2cc1-c1nc2ccccc2c(=O)[nH]1
- growth inhibition [1]: -1.75%
- growth inhibition [2]: -3.25%
- growth inhibition [3]: 4.5%
- growth inhibition [4]: 11.7%
- growth inhibition [5]: -13.4%
- growth inhibition [6]: 17.3%

Structure (SMILES): O=C(NCc1ccc(Cl)c(Cl)c1)Nc1ccccc1Cl
- growth inhibition [1]: 10.6%
- growth inhibition [2]: 24.4%
- growth inhibition [3]: 23.3%
- growth inhibition [4]: -2.7%
- growth inhibition [5]: 24.8%
- growth inhibition [6]: 17.9%

Structure (SMILES): C/C(=N/NC(N)=O)C1=CCCC1
- growth inhibition [1]: 2.9%
- growth inhibition [2]: -2.05%
- growth inhibition [3]: -6.6%
- growth inhibition [4]: 11%
- growth inhibition [5]: 7.55%
- growth inhibition [6]: -9.1%

Structure (SMILES): O=c1ncccn1C1OC(CO)C(O)C1F (stereo not drawn)
- growth inhibition [1]: 4.75%
- growth inhibition [2]: -6.7%
- growth inhibition [3]: 9.5%
- growth inhibition [4]: -7.15%
- growth inhibition [5]: 3.75%
- growth inhibition [6]: -1.7%

Structure (SMILES): N#CCCC1(CCC#N)CCCCCCCCC(CCC#N)(CCC#N)C(=O)C1=O
- growth inhibition [1]: -8.7%
- growth inhibition [2]: -7.2%
- growth inhibition [3]: -5.15%
- growth inhibition [4]: 6.65%
- growth inhibition [5]: 2.4%
- growth inhibition [6]: 14.7%

Structure (SMILES): CCCOC(=O)CCCCCC1CCCCC1
- growth inhibition [1]: 15.2%
- growth inhibition [2]: 6.1%
- growth inhibition [3]: -5.8%
- growth inhibition [4]: -33.1%
- growth inhibition [5]: -8.1%
- growth inhibition [6]: 8%

Structure (SMILES): NCC(N)C(O)C(O)C(O)CO (stereo not drawn)
- growth inhibition [1]: 5.65%
- growth inhibition [2]: -2.25%
- growth inhibition [3]: -2.85%
- growth inhibition [4]: -43.1%
- growth inhibition [5]: -16.4%
- growth inhibition [6]: 2.7%

Structure (SMILES): CC(C)O[Si](OC(C)C)(OC(C)C)OC(C)C
- growth inhibition [1]: 13.2%
- growth inhibition [2]: -16.1%
- growth inhibition [3]: -8.7%
- growth inhibition [4]: -3.25%
- growth inhibition [5]: 9.9%
- growth inhibition [6]: 2.6%

Structure (SMILES): CC1(C)N=C(N)N=C(N)N1c1cccc(OCc2cccc([N+](=O)[O-])c2)c1
- growth inhibition [1]: 0.55%
- growth inhibition [2]: 7.2%
- growth inhibition [3]: -31.3%
- growth inhibition [4]: 24.6%
- growth inhibition [5]: -30.3%
- growth inhibition [6]: -14.8%

Structure (SMILES): CC1=CCCCC1=O
- growth inhibition [1]: -7.25%
- growth inhibition [2]: -4.35%
- growth inhibition [3]: 5.6%
- growth inhibition [4]: 2.4%
- growth inhibition [5]: -12.9%
- growth inhibition [6]: -4.15%

Structure (SMILES): Cc1cc(Cl)c(C)c(C)c1O
- growth inhibition [1]: 22.6%
- growth inhibition [2]: 5.45%
- growth inhibition [3]: -20.2%
- growth inhibition [4]: 16.6%
- growth inhibition [5]: 1.25%
- growth inhibition [6]: 21.4%

Structure (SMILES): CC(=O)n1nc(Cl)c2cccnc2c1=O
- growth inhibition [1]: 11.8%
- growth inhibition [2]: -1.1%
- growth inhibition [3]: 4.3%
- growth inhibition [4]: 1.55%
- growth inhibition [5]: -0.4%
- growth inhibition [6]: 8.85%

Structure (SMILES): CC(=O)NNC(=O)c1ccc(Br)cc1
- growth inhibition [1]: 1.3%
- growth inhibition [2]: -16.4%
- growth inhibition [3]: 0.5%
- growth inhibition [4]: -3.2%
- growth inhibition [5]: 21.6%
- growth inhibition [6]: -1.05%

Structure (SMILES): O=[N+]([O-])c1ccc(Cl)cc1N/N=C/c1ccnc2ccccc12
- growth inhibition [1]: -53.4%
- growth inhibition [2]: -56.1%
- growth inhibition [3]: -28.6%
- growth inhibition [4]: -15.1%
- growth inhibition [5]: -17.4%
- growth inhibition [6]: -54.9%

Structure (SMILES): CCCC(=O)SCC[N+](C)(C)C
- growth inhibition [1]: -10.2%
- growth inhibition [2]: -48.3%
- growth inhibition [3]: 15.4%
- growth inhibition [4]: 21.6%
- growth inhibition [5]: -13.3%
- growth inhibition [6]: 4.5%

Structure (SMILES): CC(C)(C)C1=CC(=N/S(=O)(=O)c2ccccc2)/C(N=[N+]=[N-])=C(Cl)C/1=N\S(=O)(=O)c1ccccc1
- growth inhibition [1]: 54.8%
- growth inhibition [2]: 27.4%
- growth inhibition [3]: 48.2%
- growth inhibition [4]: 14%
- growth inhibition [5]: 23.6%
- growth inhibition [6]: 39%

Structure (SMILES): CN1CCC=C(C(C)(C)O)C1
- growth inhibition [1]: -3.55%
- growth inhibition [2]: -4.45%
- growth inhibition [3]: -15.7%
- growth inhibition [4]: 11.3%
- growth inhibition [5]: -0.6%
- growth inhibition [6]: 2.35%

Structure (SMILES): Cc1cc(N(C)C)c([N+](=O)[O-])cc1C=O
- growth inhibition [1]: 5.9%
- growth inhibition [2]: 13.8%
- growth inhibition [3]: -13.3%
- growth inhibition [4]: -22.4%
- growth inhibition [5]: -24.9%
- growth inhibition [6]: -5.8%

Structure (SMILES): S=C(NC1CCCCC1)N1CCC(CCCC2CCN(C(=S)NC3CCCCC3)CC2)CC1
- growth inhibition [1]: -42.8%
- growth inhibition [2]: -31.2%
- growth inhibition [3]: -44.5%
- growth inhibition [4]: -1.05%
- growth inhibition [5]: -41.8%
- growth inhibition [6]: -46.2%

Structure (SMILES): O=C1NC(=O)C2(CCC(O)C2)c2cc[n+]([O-])cc21 (stereo not drawn)
- growth inhibition [1]: -8.55%
- growth inhibition [2]: -41.4%
- growth inhibition [3]: -13.6%
- growth inhibition [4]: 8.25%
- growth inhibition [5]: -25.6%
- growth inhibition [6]: -83.8%

Structure (SMILES): CCOC(=O)NC(Nc1ccc(F)c(F)c1)(C(=O)OCC)C(F)(F)F (stereo not drawn)
- growth inhibition [1]: 5.4%
- growth inhibition [2]: -1.3%
- growth inhibition [3]: -9.1%
- growth inhibition [4]: 15.4%
- growth inhibition [5]: 9.75%
- growth inhibition [6]: 39.5%

Structure (SMILES): CC(O)(/C=C/c1ccccc1)P(=O)(O)c1ccccc1 (stereo not drawn)
- growth inhibition [1]: -40%
- growth inhibition [2]: -13.2%
- growth inhibition [3]: -29.1%
- growth inhibition [4]: -13%
- growth inhibition [5]: -13.3%
- growth inhibition [6]: 9.4%

Structure (SMILES): CC(C)C(=O)NCCc1ccccc1
- growth inhibition [1]: 0%
- growth inhibition [2]: 0.45%
- growth inhibition [3]: -3.15%
- growth inhibition [4]: -26.6%
- growth inhibition [5]: -0.45%
- growth inhibition [6]: 2.95%

Structure (SMILES): CCCCCCCCCCCC(=O)NC(=S)Nc1ccc(C(=O)OCC)cc1
- growth inhibition [1]: 29.9%
- growth inhibition [2]: 31.9%
- growth inhibition [3]: 57.9%
- growth inhibition [4]: 1.35%
- growth inhibition [5]: 29.4%
- growth inhibition [6]: 45.4%

Structure (SMILES): CC1CC=C2C=C(Cl)C=CC2(C)C1C (stereo not drawn)
- growth inhibition [1]: 1.8%
- growth inhibition [2]: 3.55%
- growth inhibition [3]: -2.85%
- growth inhibition [4]: -9.2%
- growth inhibition [5]: 9%
- growth inhibition [6]: -1.85%

Structure (SMILES): COC(=O)c1nc2c3c(cccc3c1C(=O)OC)Nc1ccccc1-2
- growth inhibition [1]: -3.2%
- growth inhibition [2]: 9.65%
- growth inhibition [3]: 0.35%
- growth inhibition [4]: 28.5%
- growth inhibition [5]: 19.4%
- growth inhibition [6]: -39.4%

Structure (SMILES): Cc1cc(C)c2cnnn2n1
- growth inhibition [1]: 10.1%
- growth inhibition [2]: -14.1%
- growth inhibition [3]: 0.6%
- growth inhibition [4]: 15.4%
- growth inhibition [5]: -21.1%
- growth inhibition [6]: -2.75%

Structure (SMILES): CC12CCC(CC1)C2(C)C
- growth inhibition [1]: 5.6%
- growth inhibition [2]: 0.3%
- growth inhibition [3]: 0.15%
- growth inhibition [4]: -4.8%
- growth inhibition [5]: 4.75%
- growth inhibition [6]: -1.6%

Structure (SMILES): BrCC1OCC2(CO1)COC(CBr)OC2 (stereo not drawn)
- growth inhibition [1]: -11.2%
- growth inhibition [2]: 11.3%
- growth inhibition [3]: -7%
- growth inhibition [4]: -16%
- growth inhibition [5]: -6%
- growth inhibition [6]: -13.2%

Structure (SMILES): CNC(=O)NC1C(CO)OC2OC(C)(C)OC21 (stereo not drawn)
- growth inhibition [1]: 6.5%
- growth inhibition [2]: 5.25%
- growth inhibition [3]: 10.4%
- growth inhibition [4]: -35.3%
- growth inhibition [5]: -9.85%
- growth inhibition [6]: 2.55%

Structure (SMILES): CN(C)c1ccc2c(N(C)C)cc(N(C)C)[n+](C)c2c1
- growth inhibition [1]: 7.8%
- growth inhibition [2]: -23.1%
- growth inhibition [3]: -12.8%
- growth inhibition [4]: 15.2%
- growth inhibition [5]: -2%
- growth inhibition [6]: -22.4%

Structure (SMILES): CC[N+](CC)(CC)CCC[n+]1ccc(/C=N\O)cc1
- growth inhibition [1]: 3.1%
- growth inhibition [2]: -1.6%
- growth inhibition [3]: -16.4%
- growth inhibition [4]: -8.25%
- growth inhibition [5]: -0.8%
- growth inhibition [6]: -6.25%

Structure (SMILES): COc1ccc(N2CCN(CC(O)COc3ccc(Cl)cc3)CC2)cc1 (stereo not drawn)
- growth inhibition [1]: 70.8% (active)
- growth inhibition [2]: 18.9%
- growth inhibition [3]: 75% (active)
- growth inhibition [4]: 14.9%
- growth inhibition [5]: 13.8%
- growth inhibition [6]: 28.5%

Structure (SMILES): Cc1ncc([N+](=O)[O-])n1CCNC(=O)CCCn1cnc([N+](=O)[O-])n1
- growth inhibition [1]: -17.8%
- growth inhibition [2]: -34%
- growth inhibition [3]: -15.8%
- growth inhibition [4]: -17.4%
- growth inhibition [5]: -27.9%
- growth inhibition [6]: -38.9%

Structure (SMILES): Nc1ccn(C2OC(COP(=O)(O)O)C(O)C2O)c(=O)n1 (stereo not drawn) (tested in a mixture with another compound)
- growth inhibition [1]: -3.8%
- growth inhibition [2]: -4.25%
- growth inhibition [3]: -0.75%
- growth inhibition [4]: -44.4%
- growth inhibition [5]: 1.15%
- growth inhibition [6]: 14.1%

Structure (SMILES): CCN(CC)C(=O)CN
- growth inhibition [1]: 8.9%
- growth inhibition [2]: 0.6%
- growth inhibition [3]: 9.1%
- growth inhibition [4]: -3.05%
- growth inhibition [5]: 3.3%
- growth inhibition [6]: -8.15%
